Experimental findings from PubChem BioAssay AID504834 (National Center for Advancing Translational Sciences (NCATS), 2011) are described below.

The whole screen tested about 320,000 compounds, of which about 22,000 (6.9%) were called active. About 27% were inconclusive and are not listed. The call rests on the fitted dose curve; in most records, active means well fitted inhibition curve with a large enough effect; inconclusive means small, poorly fitted or top-dose-only effect, or another doubt; inactive means no such curve, though single readings can be large or run the other way. Only a selection was taken, and actives are over-represented in it overall.
On the % scale 0 is the no-effect control and ±100 the full control effect; potency means the concentration at half of the fitted maximal effect.

The test in a line: Primary qHTS for delayed death inhibitors of the malarial parasite plastid, 96 hour incubation. The conditions noted are these: P. falciparum luciferase reporter growth; series mostly up to 28.7 µM; activity change, negative = inhibition: at the top concentration. In outline:
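Parasite growth measured via integrated firefly luciferase reporter in P. falciparum. Infected erythrocytes at 2% hematocrit, 0.05% parasitemia final were treated 96 hours at 37 C under 5% CO2, and luminescence was read.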
(In general: In qHTS, concentration-response curves come from the screen itself.)
`COc1ccc(-c2nc(SCC(=O)N3CCCC3)n[nH]2)cc1`: the “activity change, negative = inhibition” value was 50.7% (inactive). Take `O=S(=O)(c1ccc(-c2ccno2)s1)N1CCCCC1`: the “activity change, negative = inhibition” value is 121% (inactive).

As to `CCCCN1Cc2c(nc3cc(-c4ccccc4)[nH]n3c2=O)C1=O`, the “activity change, negative = inhibition” value was 38.7% (inactive).

As for `O=C(CCNS(=O)(=O)c1ccccc1C(F)(F)F)Nc1ccncc1`, the “activity change, negative = inhibition” value is 1.54% (inactive). Still for that read-out and setting: the figure for `CC1(C)CC(=O)C(N=Nc2c(F)cccc2F)=C(O)C1` is 9.25% (inactive). As to `COc1ccc(-c2nc(CS(=O)CC(=O)NCc3ccccc3)c(C)o2)cc1OC` (stereo unspecified), the Potency was 13.1 µM (active). With `Cc1ccc(-n2nc3c(=O)n(C(C)C(=O)NCc4ccc5c(c4)OCO5)nc(C)c3c2C)cc1` (stereo unspecified), the Potency was 1.31 µM (active).

For the compound `Cc1nc(-c2ccc(F)cc2)c(CC(=O)N2CCN(S(=O)(=O)c3ccc(F)cc3)CC2)s1`, the Potency is 13.1 µM (active).

Regarding `COc1ccc(N(CC(=O)N2CCCCCC2)S(=O)(=O)c2ccccc2)cc1`, the “activity change, negative = inhibition” value is 4.45% (inactive). On the same count and under the same terms, for `COc1ccc([N+](=O)[O-])cc1N(CC(=O)Nc1ccccc1C(=O)N1CCOCC1)S(C)(=O)=O` the value was 20.8% (inactive). `Cc1ccc(N2C(=O)C3C4C=CC(CC4)C3C2=O)cc1Cl` (stereo unspecified): the Potency is 3.7 µM (active).

`CC1CCCCC1NC(=O)CN1CCC(O)(c2ccc3c(c2)OCO3)CC1` (stereo unspecified): the Potency was 13.1 µM (active). With `Cc1nc(N2CCOCC2)c2c(C)c(C(=O)Nc3ccc(C(F)(F)F)cc3)sc2n1`, the “activity change, negative = inhibition” value is -2.97% (inactive). The same measure, in the same setting: for `CN(C(=O)CCN1C(=O)/C(=C/c2ccccc2F)SC1=S)C1CCS(=O)(=O)C1` (stereo unspecified) the value was -30.6% (inactive). Take `CCOC(=O)c1[nH]c2ccc(OC)cc2c1NC(=O)N1CCOCC1`: the Potency is 14.7 µM (active). `Cc1ccc(N(C)C(=O)Oc2cccc3ccc(C)nc23)cc1`: the Potency is 0.104 µM (active).

Take `O=C(Nc1cccc(S(=O)(=O)NC2=NCCC2)c1)C1CCCCC1`: the “activity change, negative = inhibition” value was -0.475% (inactive).

In the case of `COC(=O)c1sccc1NC(=O)c1ccc(Cl)cc1`, the “activity change, negative = inhibition” value was 25% (inactive). For the compound `Cc1c(Cl)cccc1NC(=O)[C@@]1(CC(=O)O)CC(/C=C/c2ccccc2)=NO1`, the “activity change, negative = inhibition” value was 12.7% (inactive). The same measure, in the same setting: for `CCOc1ccc(CN(C)C(=O)c2ccc(=O)[nH]c2)cc1` the value was -5.36% (inactive). Take `COc1ccc(-c2nc(CS(=O)CC(=O)N3CCC4(CC3)OCCO4)c(C)o2)cc1` (stereo unspecified): the “activity change, negative = inhibition” value is 39% (inactive). On the same count and under the same terms, the figure for `COc1ccc2oc(=O)c(C(=O)NCc3ccccn3)cc2c1` is 54.7% (inactive); for `Cc1ccc(-c2nc(CSCC(=O)NC3CCN(Cc4ccccc4)CC3)c(C)o2)cc1` it is -10.5% (inactive). `O=C(Nc1cccc(NC(=O)c2ccccc2[N+](=O)[O-])c1)c1ccccc1Cl`: the “activity change, negative = inhibition” value was 7.49% (inactive). On the same count and under the same terms, for `O=[N+]([O-])c1cc([N+](=O)[O-])c(Oc2cc(F)cc(F)c2F)cc1NN1CCCCC1` the value was 38.5% (inactive); for `Cc1nc2ccccn2c(=O)c1NC(=O)c1cccs1`, 10.3% (inactive); for `CCOC(=O)N1CCN(C(=O)C2CCN(S(=O)(=O)c3cc(Cl)ccc3OCC)CC2)CC1`, 38.7% (inactive).

For the compound `CCOCCCN(C)C1CCN(C(=O)c2oc3ccccc3c2NC(=O)COc2cccc(C)c2)CC1`, the Potency was 13.1 µM (active). For the compound `COc1ccc(C(CC(=O)N2CCN(c3ccccc3)CC2)c2c(O)cc(OC)cc2OC)cc1` (stereo unspecified), the Potency was 11.7 µM (active).

Take `COc1ccc(S(=O)(=O)N2CCCCC2)cc1NC(=O)C1CC(=O)N(c2ccc3c(c2)OCCO3)C1` (stereo unspecified): the “activity change, negative = inhibition” value is -18.4% (inactive). Same read-out and setting: the figure for `Cc1cccc(OCC(=O)NCCNC(=O)c2cccnc2)c1` is -11.1% (inactive).

Consider `CC(=O)N(CC1CCCO1)C1(C(=O)NC2CCCC2)CCCCC1` (stereo unspecified), for which the Potency was 10.4 µM (active).

In the case of `CCc1nnc(NC(=O)CCC(=O)N2CCN(c3cc(C)ccc3C)CC2)s1`, the “activity change, negative = inhibition” value is 5.92% (inactive). Take `CCCCN1CCNC1=S`: the “activity change, negative = inhibition” value is 23.1% (inactive). Same read-out and setting: the figure for `CCOC(=O)C1CCCN(C(=O)CN(c2ccc(OC)cc2)S(=O)(=O)c2c(C)noc2C)C1` (stereo unspecified) is 67.4% (inactive); for `COc1cc(NC(=O)N2CCOCC2)cc(OC)c1` it is 19.1% (inactive); for `CCC(NC(=O)C1CCCC1)c1ccc(C)cc1` (stereo unspecified) it is 17% (inactive). With `Cc1ccc(S(=O)(=O)N(C)C)cc1NC(=O)COC(=O)/C=C/c1cccs1`, the “activity change, negative = inhibition” value was -0.398% (inactive). Take `Cc1cc(C)cc(N(CC(=O)N2CC=C(c3ccccc3)CC2)S(=O)(=O)c2c(C)noc2C)c1`: the Potency was 6.57 µM (active).

As for `C=CCc1ccccc1OCC(O)CN1CCN(CCO)CC1` (stereo unspecified), the “activity change, negative = inhibition” value is -15.9% (inactive). The same measure, in the same setting: the figure for `Cc1ccc(C)c(N2CCN(C(=O)Cn3ncn4cccc4c3=O)CC2)c1` is 20.2% (inactive); for `CC(=O)O[C@H]1CC[C@@]2(C)[C@@H](CC[C@@H]3[C@@H]2CC[C@]2(C)[C@@H](C(C)(C)O)C[C@@H]32)C1` it is -8.75% (inactive). The same measure, in the same setting: the figure for `O=C(CN(C(=O)c1csnn1)c1cccc(Cl)c1)NC1CCCC1` is 45.8% (inactive); for `CCOc1ccc(N(C(=O)c2snc(C(N)=O)c2N)C(C(=O)NCC2CCCO2)c2c[nH]c3ccccc23)cc1` (stereo unspecified) it is 2% (inactive); for `Cc1cccc(-c2nc(CS(=O)CC(=O)NC(C)CCc3ccccc3)c(C)o2)c1` (stereo unspecified) it is -2.67% (inactive). Same read-out and setting: the figure for `COc1cccc(-c2nc(CS(=O)CC(=O)NCc3ccc(F)cc3)c(C)o2)c1` (stereo unspecified) is -21.6% (inactive). Take `COc1ccc(-c2cc(C(=O)N3CCN(c4ccc(F)cc4)CC3)no2)cc1`: the “activity change, negative = inhibition” value was 116% (inactive). In the case of `CC(C)(C)n1nnnc1C(c1ccc(F)cc1)N1CCN(Cc2ccc3c(c2)OCO3)CC1` (stereo unspecified), the “activity change, negative = inhibition” value is 2.75% (inactive). As to `CCC(CC)NC(=O)/C=C/c1cccc([N+](=O)[O-])c1`, the “activity change, negative = inhibition” value is -22.9% (inactive). `COCc1ccc(C(=O)NC2CC(C)(C)Cc3c2cnn3-c2ccc(C)cc2)o1` (stereo unspecified): the “activity change, negative = inhibition” value is -8.09% (inactive). Still for that read-out and setting: for `COC(OC)c1ccnc(SCc2ccccc2Cl)n1` the value was 4.36% (inactive). For `COc1ccccc1NC(=O)CN(c1ccccc1OC)S(=O)(=O)c1ccccc1`, the “activity change, negative = inhibition” value was 1.25% (inactive).

In the case of `CC[N+](CC)(CC)CCCCCCCCCC[N+](CC)(CC)CC`, the Potency is 0.37 µM (active).

Regarding `COc1ccc(NC(=O)c2cn(-c3ccccc3)nc2SC)cc1`, the “activity change, negative = inhibition” value was 32.2% (inactive). Same read-out and setting: for `CCN1CCN(C(=O)C2CCCN(S(=O)(=O)c3ccc(OC)c(OC)c3)C2)CC1` (stereo unspecified) the value was -7.76% (inactive); for `O=C1CN(C(=O)c2cc(F)cc(F)c2)c2ccccc2N1`, 21.9% (inactive). Still for that read-out and setting: the figure for `CCn1c(SCC(=O)NC2CC2)nnc1-c1ccccc1OC` is -14.8% (inactive). Regarding `N#CCCN1CCN(S(=O)(=O)c2ccc(S(=O)(=O)NC3CC3)cc2)CC1`, the “activity change, negative = inhibition” value is 14.9% (inactive). On to `COc1ccc(OC)c(CCNC(=O)c2nn(C)c3c2CS(=O)(=O)c2ccccc2-3)c1`, for which the “activity change, negative = inhibition” value is 32.5% (inactive). With `O=[N+]([O-])c1ccc(NC(=S)N2CCN(c3ccccn3)CC2)cc1`, the “activity change, negative = inhibition” value was 0% (inactive). Consider `COc1cc2c(cc1OC)C(c1ccc(C)o1)CC(=O)N2` (stereo unspecified), for which the Potency was 13.1 µM (active). On to `Cc1cc(NC(=O)CSc2nc(=O)cc(N)n2-c2ccc(F)cc2)no1`, for which the “activity change, negative = inhibition” value was -15.9% (inactive). Still for that read-out and setting: the figure for `CC(C)(C)NC(=O)C(c1ccc(Cl)cc1)N(CCO)C(=O)c1snc(C(N)=O)c1N` (stereo unspecified) is 202% (inactive); for `CS(=O)(=O)NCc1ccc(C(=O)NCc2ccccc2)cc1` it is 1.67% (inactive).

With `NC(=O)CSc1nnc(NC(=O)c2ccc3ccccc3c2)s1`, the “activity change, negative = inhibition” value is 194% (inactive). Same read-out and setting: the figure for `CNC(=O)CN1C(=O)NC(c2ccccc2)(c2ccccc2)C1=O` is 36.1% (inactive). As for `O=C(Nc1ccccc1-c1ccccc1)c1ccccc1[N+](=O)[O-]`, the “activity change, negative = inhibition” value was -5.73% (inactive). Turning to `O=C(Cn1cnc2ccccc2c1=O)Nc1cccc(S(=O)(=O)N2CCCCC2)c1`, the “activity change, negative = inhibition” value was -2.35% (inactive). `COCCN(C(=O)CC1CCCCC1)c1c(N)n(CC(C)C)c(=O)[nH]c1=O`: the “activity change, negative = inhibition” value is -19.9% (inactive). In the case of `CCc1c(C)[nH]c(=S)c(C#N)c1C`, the Potency is 3.29 µM (active).

`Cc1ccc(-c2nc(CS(=O)CC(=O)N3CCN(c4ncccn4)CC3)c(C)o2)cc1` (stereo unspecified): the “activity change, negative = inhibition” value is -21.3% (inactive).
